High-throughput results (PubChem BioAssay)
JMJD2A Tudor inh = inhibitors of human JMJD2A Tudor domain; Potency, µM (series often up to 114 µM), hits mostly inhibitors; AID 504339; 4.4% of 390,000 active; AlphaScreen JMJD2A-Tudor / H3K4me3 peptide binding; note: nearly all actives have a fitted effect of over 50% in size
G9a inh = G9a (human) methyltransferase inhibition | Q96KQ7 | G9a H3K9 monomethylation, AlphaScreen, 2 h | Potency, µM (top dose mostly 102 µM), usual class: inhibitors | 8.8% of 350,000 active; note: nearly all actives have a fitted effect of over 75% in size
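Chemiluminescent proximity detection of H3K9 monomethylation, read after 10 min bead incubation in the dark. Reaction: 20 nM G9a, 500 nM biotin-H3K9 peptide, 20 uM SAM cofactor, 2 h, room temperature, following 15 min enzyme-compound preincubation.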
HP1b chromo inh = blocks HP1-beta chromodomain binding to methylated histone tails. Potency, µM (titrated, usually from 114 µM), actives largely listed as inhibitors. 0.56% of 390,000 active. AID 540317. AlphaScreen HP1-beta / biotin-H3K9me3 peptide binding. P83916; note: nearly all actives have a fitted effect of over 70% in size
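Compound inhibition of the preformed complex between 50 nM HP1-beta and 50 nM biotinylated H3K9me3 peptide was read by AlphaScreen. Buffer was PBS pH 7.4 with 0.01% Tween-20. Incubations ran 30 min at room temperature, with 10 ug/mL donor/acceptor beads.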
PI5P4K alpha inh = PI5P4K alpha (human) kinase inhibition. P48426. max response, %. AID 652105. 1.2% of 330,000 active. PI5P4Kalpha enzyme, ADP-Glo luminescence, 60 min; stronger effect = lower value; active = max response of -50% or lower; inconclusive = between -30% and -50%; inactive = -30% or higher; note: value at the top dose of about 77 µM
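Single end-point luminescence (ADP-Glo) quantified ADP from PI5P4Kalpha turnover; ATP 5 microM final, 1 h at RT, 0.1% CHAPS and 0.28 mM EGTA in HEPES pH 7.4.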
PLK1 PBD block = blocks phosphopeptide binding to human PLK1 polo-box domain; P53350; Plk1 PBD binding of FITC phosphopeptide, fluorescence polarization; Potency, µM, usual class: inhibitors; 2.8% of 360,000 active; AID 720504; note: series mostly up to about 57 µM; nearly all actives have a fitted effect of over 65% in size
Target sequence (P53350 whole entry, looked up, the tested form may be a part): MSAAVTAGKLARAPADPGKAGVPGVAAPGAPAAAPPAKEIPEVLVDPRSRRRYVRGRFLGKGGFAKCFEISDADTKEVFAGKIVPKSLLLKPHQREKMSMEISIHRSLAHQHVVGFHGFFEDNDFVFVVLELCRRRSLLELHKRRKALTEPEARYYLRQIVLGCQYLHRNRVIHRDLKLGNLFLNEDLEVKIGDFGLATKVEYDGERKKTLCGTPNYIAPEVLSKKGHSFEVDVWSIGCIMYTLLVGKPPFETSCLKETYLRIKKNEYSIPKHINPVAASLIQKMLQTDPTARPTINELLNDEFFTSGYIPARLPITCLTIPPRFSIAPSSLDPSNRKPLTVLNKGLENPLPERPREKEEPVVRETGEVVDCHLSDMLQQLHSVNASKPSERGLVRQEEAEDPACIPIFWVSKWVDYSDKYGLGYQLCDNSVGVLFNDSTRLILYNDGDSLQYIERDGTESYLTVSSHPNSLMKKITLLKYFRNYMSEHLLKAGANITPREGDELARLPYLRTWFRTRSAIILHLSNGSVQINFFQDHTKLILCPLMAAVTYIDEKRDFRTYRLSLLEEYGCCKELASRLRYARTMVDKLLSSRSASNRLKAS
BAZ2B inh = inhibitors of human BAZ2B bromodomain; Potency, µM (titrated, usually from 114 µM), hits mostly inhibitors; 4.4% of 360,000 active; Q9UIF8; AlphaScreen BAZ2B-H3K14Ac peptide displacement; note: nearly all actives have a fitted effect of over 60% in size
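AlphaScreen luminescence quantifies BAZ2B engagement of H3K14Ac peptide; the protein and biotinylated peptide are both at 50 nM final, buffer PBS pH 7.4 with 0.01% Tween-20, all steps at room temperature.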
Large screens that a line does not name were inactive; ! = a repeat was not active. Compounds with a hit are over-represented: about 12% of the library has one in this group of screens. Unless noted, calls come from the whole dose curve; as a rule, active = well fitted curve in the direction sought with a large enough effect; inconclusive = small, poorly fitted or top-dose-only effect, or another doubt; inactive = no such curve, though single readings can be large; an effect the other way counts as inactive or inconclusive.

C=C[C@H](Cc1ccccc1)N(Cc1ccccc1)S(=O)(=O)N(Cc1ccccc1)[C@H](C=C)Cc1ccccc1	none (no result: G9a inh, BAZ2B inh)
O=C1NC(=O)[C@]2(Cc3ccccc3N3CCN(c4ccccc4)CC32)C(=O)N1c1ccccc1 (some centres undefined)	JMJD2A Tudor inh inconclusive, G9a inh 3.2µM, PI5P4K alpha inh inconclusive
COc1ccc(C(=O)Nc2ccc(Cl)cc2C(=O)c2ccccc2)c(OC)c1	none (no result: PI5P4K alpha inh, PLK1 PBD block)
CN1C(=O)C(=Cc2ccc(N3CCOCC3)c([N+](=O)[O-])c2)C(=O)N(C)C1=O	G9a inh 35.5µM (no result: JMJD2A Tudor inh, HP1b chromo inh, PI5P4K alpha inh, PLK1 PBD block)
Cc1cc(C)cc(-n2c(C)cc(/C=C3\C(=O)NC(=O)N(C)C3=O)c2C)c1	PLK1 PBD block inconclusive
c1ccc(C2(N3CCCCC3)CCCCC2)cc1	none (no result: G9a inh, BAZ2B inh)
S=C=Nc1cccc(C2(N3CCCCC3)CCCCC2)c1	G9a inh 14.1µM
C/C(=N\NC(=O)c1ccncc1)c1c(O)n(-c2ccccc2)c(=O)[nH]c1=O	none (no result: G9a inh)
CCN(CC)c1ccc(/C=C2\C(=O)NC(=O)N(CC3CCCO3)C2=O)cc1 (centres undefined)	G9a inh inconclusive, PLK1 PBD block inconclusive, BAZ2B inh inconclusive
CCN(CC)Cc1cc(Nc2ccnc3cc(Cl)ccc23)ccc1O	G9a inh inconclusive, BAZ2B inh 50µM!
COc1ccc(NC(=O)N2C[C@@H]3C[C@@H](C2)c2cccc(=O)n2C3)c(OC)c1	G9a inh 3.55µM
Cn1c(SCC(=O)N2CCOCC2)nnc1-c1cccc(NC(=O)c2ccccc2)c1	JMJD2A Tudor inh 89.1µM, G9a inh 10µM (no result: BAZ2B inh)
COc1ccc(C(=O)NC(=S)N2C[C@H]3C[C@H](C2)c2cccc(=O)n2C3)cc1OC	G9a inh 44.7µM
O=S(=O)(O)c1cc(O)ccc1O	JMJD2A Tudor inh 79µM, G9a inh 10µM, HP1b chromo inh inconclusive
O=c1[nH]c(O)c(C=Nc2ccccc2[N+](=O)[O-])c(=O)[nH]1	G9a inh 71µM (no result: JMJD2A Tudor inh, HP1b chromo inh, PI5P4K alpha inh, PLK1 PBD block)
O=C1NC(=O)N(Cc2ccc(F)cc2)C(=O)/C1=C\c1ccc(N2CCCC2)cc1	JMJD2A Tudor inh inconclusive, G9a inh 44.7µM, PI5P4K alpha inh -58.9, PLK1 PBD block 1.5µM, BAZ2B inh inconclusive
C=C1Nc2ccccc2C(=O)N1c1ccccc1C	none (no result: JMJD2A Tudor inh, HP1b chromo inh, PI5P4K alpha inh, PLK1 PBD block, BAZ2B inh)
CN1CCCCC1c1cccnc1 (centres undefined)	none (no result: JMJD2A Tudor inh, HP1b chromo inh, PI5P4K alpha inh, PLK1 PBD block, BAZ2B inh)
CC(C)(C)c1cc([N+](=O)[O-])cc(C(C)(C)C)c1O	PLK1 PBD block 26.7µM
COc1ccc(OCC(=O)N2CCN(Cc3ccc4c(c3)OCO4)CC2)cc1	none
ClC1=CCC2CN(CCN3CCCCC3)CC2C1 (centres undefined)	G9a inh 79µM
C/C(=N\Nc1cccc2ccccc12)c1c(O)n(Cc2ccccc2)c(=O)[nH]c1=O	JMJD2A Tudor inh 79.4µM, G9a inh 1.58µM, HP1b chromo inh inconclusive, PI5P4K alpha inh -54.5, BAZ2B inh inconclusive
CN1C(=O)NC(=O)C2(Cc3ccccc3N3CCOCC32)C1=O (centres undefined)	none (no result: PI5P4K alpha inh)
COc1cccc(NC(=O)[C@@H](NC(=O)N2C[C@H]3C[C@@H](C2)c2cccc(=O)n2C3)C(C)C)c1	none (no result: G9a inh)
CCCCCCC(=O)CCCCCC/C=C/C[C@@H](O)[C@H](O)[C@@](N)(CO)C(=O)O	none (no result: JMJD2A Tudor inh, HP1b chromo inh, PI5P4K alpha inh, PLK1 PBD block, BAZ2B inh)
O=C(NC(=S)N1C[C@H]2C[C@H](C1)c1cccc(=O)n1C2)c1ccc(Cl)cc1Cl	G9a inh 39.8µM
C/C(=N\NC(=O)c1ccccc1)c1c(O)n(Cc2ccccc2)c(=O)[nH]c1=O	PI5P4K alpha inh -68.1
Cc1ccc(-n2nc3ccc(NC(=O)COc4ccccc4C)cc3n2)cc1	none (no result: PI5P4K alpha inh, PLK1 PBD block)
CN(C)c1ccc(/C=C2\C(=O)NC(=O)N(CCc3ccc(F)cc3)C2=O)cc1	JMJD2A Tudor inh inconclusive, G9a inh 44.7µM, PI5P4K alpha inh -82.2, PLK1 PBD block 1.06µM, BAZ2B inh inconclusive
CCCc1cc(=O)oc2cc(OCC(=O)N3CCN(Cc4ccc5c(c4)OCO5)CC3)ccc12	BAZ2B inh 50µM
COc1ccc(OC)c(NC(=O)C2C(C(=O)O)C3(Cl)C(Cl)=C(Cl)C2(Cl)C3(Cl)Cl)c1 (centres undefined)	G9a inh 45µM, PLK1 PBD block inconclusive
O=P1(N(CCCl)CCCl)NCCCO1 (centres undefined)	G9a inh 17.8µM!
Nc1ncnc2c1ncn2[C@@H]1O[C@H](COP(=O)(O)OP(=O)(O)OP(=O)(O)O)[C@H]2OC3(O[C@H]21)C([N+](=O)[O-])=CC(=[N+]([O-])[O-])C=C3[N+](=O)[O-] (some centres undefined)	none (no result: JMJD2A Tudor inh, HP1b chromo inh, PI5P4K alpha inh, PLK1 PBD block, BAZ2B inh)
